Experimental data: PubChem BioAssay (Tox21)
Results filed as inconclusive are left out. Active and inactive are the calls of the source. Unless noted, calls come from the whole dose curve; as a rule, active = well fitted curve in the direction sought with a large enough effect in the repeat runs; inconclusive = weak or mixed curves; inactive = no such curve, though single readings can be large; an effect the other way counts as inactive or inconclusive.

Legend:
[1] = qHTS assay to identify small molecule agonists of the hypoxia (HIF-1) signaling pathway - cell viability counter screen (AID 1224844; calls by dose curve; note: nearly all actives have a fitted effect of over 50% in size; note: potency is the fitted concentration of half-maximal effect)
In short: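 HRE-bla ME-180 cells in medium with 0.5% dialyzed FBS were preincubated 5 hrs at 37C, exposed to compounds for 17 hrs, then viability was read as CellTiter-Glo luminescence after 30 min at room temperature, in the reporter wells.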

[2] = qHTS assay to identify small molecule agonists of H2AX (AID 1224845; active = well fitted activation curve with a large enough effect in the signal ratio in the repeat runs, not every such curve was filed as active; the % refers to the signal ratio)
In short: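 Phospho-H2AX Ser139 measured by HTRF (ex 320 nm; em 665 and 620 nm) after 24 hr antibody incubation. Compounds, 15 concentrations, 0.76% DMSO, were applied to CHO-K1 cells for 3hr at 37C before lysis.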

[3] = qHTS assay to identify small molecule agonists of H2AX - cell viability counter screen (AID 1224847; calls by dose curve;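 note: wild-type CHO-K1 cells; top concentration of the series differs between compounds; nearly all actives have a fitted effect of over 30% in size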)
In short: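 For this counter screen, overnight-attached CHO-K1 cells received test compounds (15 concentrations, 0.76% DMSO final); 3 hr later at 37C, CellTiter-Glo reagent was added and luminescence recorded after 30 min at room temperature.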

[4] = qHTS assay to identify small molecule antagonists of the estrogen related receptor (ERR) signaling pathway from Tox21 library (AID 1224848); note: nearly all actives have a fitted effect of over 50% in size; note: potency is the fitted concentration of half-maximal effect
In short: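 Reading was by luminescence 30 min after ONE-Glo addition. Before that, ERR cells at 2,000 per well had rested 6 h at 37 C/5% CO2 and then received pin-tooled compounds in DMSO for 18 h at 37 C.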

[5] = qHTS assay to identify small molecule agonists of the estrogen related receptor (ERR) signaling pathway from Tox21 library (AID 1224849; calls by dose curve; note: nearly all actives have a fitted effect of over 15% in size); details: ERR reporter cell line, ONE-Glo luciferase, 18 h; at 92.4 µM (top of the series) unless noted
In short: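 ERR reporter cell line (NTP) seeded, rested 6 h at 37 C/5% CO2, then pinned with Tox21 compounds in DMSO. After 18 h at 37 C, ONE-Glo luciferase luminescence was read following 30 min at room temperature.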

[6] = A CellTox Green Cytotoxicity Assay to monitor cytotoxicity in HEK293 cells - 0 hour (AID 1224869); note: nearly all actives have a fitted effect of over 50% in size
In short: (§1)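 HEK293 cells premixed with CellTox Green dye were seeded at 600 cells/well and left 5 h at 37 C/5% CO2 before pin transfer of 23 nL compound in DMSO. Fluorescence from dye bound to dead-cell DNA was read during 40 h treatment.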

[7] = qHTS RealTime-Glo MT Cell Viability Assay in HepG2 cells - 40 hour (AID 1224870); note: nearly all actives have a fitted effect of over 50% in size
In short: (§2)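 Real-time viability: cells seeded at 600 per well together with NanoLuc and cell-permeant prosubstrate, compounds added after 5 h incubation. Luminescence tracked at 0, 8, 16, 24, 32 and 40 h of exposure.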

[8] = A CellTox Green Cytotoxicity Assay to monitor cytotoxicity in HepG2 cells - 16 hour (AID 1224876); note: nearly all actives have a fitted effect of over 45% in size; note: potency is the fitted concentration of half-maximal effect
In short: (§3)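 HepG2 cells were seeded together with the CellTox Green dye at 600 cells/well, left 5 h at 37 C/5% CO2, then given compounds in DMSO. Fluorescence from dye bound to dead-cell DNA was read repeatedly over 40 h of treatment at 37 C.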

[9] = qHTS RealTime-Glo MT Cell Viability Assay in HepG2 cells - 32 hour (AID 1224877); note: nearly all actives have a fitted effect of over 55% in size
In short: (§4)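 Viability was tracked continuously by NanoLuc luminescence from prosubstrate reduced by living HepG2 cells, at successive time points over 40 h of compound exposure. Cells with reagent were preincubated 5 h at 37 °C before compound addition.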

[10] = A CellTox Green Cytotoxicity Assay to monitor cytotoxicity in HepG2 cells - 24 hour (AID 1224878); note: nearly all actives have a fitted effect of over 45% in size; note: potency is the fitted concentration of half-maximal effect
In short: as §3

[11] = A CellTox Green Cytotoxicity Assay to monitor cytotoxicity in HepG2 cells - 40 hour (AID 1224879); note: nearly all actives have a fitted effect of over 40% in size; note: potency is the fitted concentration of half-maximal effect
In short: as §3

[12] = qHTS RealTime-Glo MT Cell Viability Assay in HEK293 cells - 0 hour (AID 1224880); note: top concentration of the series differs between compounds; nearly all actives have a fitted effect of over 45% in size
In short: (§5)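 HEK293 cells mixed with RealTime-Glo reagents (NanoLuc plus cell-permeant prosubstrate) at 600 cells/well, preincubated 5 h at 37 C/5% CO2, then given 23 nL compound in DMSO. Nonlytic luminescence from viable cells was read at 0, 8, 16, 24, 32 and 40 h.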

[13] = A CellTox Green Cytotoxicity Assay to monitor cytotoxicity in HEK293 cells - 40 hour (AID 1224871); note: nearly all actives have a fitted effect of over 45% in size; note: potency is the fitted concentration of half-maximal effect
In short: as §1

[14] = A CellTox Green Cytotoxicity Assay to monitor cytotoxicity in HEK293 cells - 24 hour (AID 1224875); note: nearly all actives have a fitted effect of over 45% in size; note: potency is the fitted concentration of half-maximal effect
In short: as §1

[15] = qHTS RealTime-Glo MT Cell Viability Assay in HepG2 cells - 24 hour (AID 1224867); note: nearly all actives have a fitted effect of over 50% in size
In short: as §4

[16] = qHTS RealTime-Glo MT Cell Viability Assay in HEK293 cells - 32 hour (AID 1224868); note: nearly all actives have a fitted effect of over 50% in size; note: potency is the fitted concentration of half-maximal effect; for activity change, negative = cytotoxic: top concentration of the series differs between compounds
In short: (§6)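 Viability tracked continuously by luminescence as live cells reduce a prosubstrate for NanoLuc; HEK293 cells preincubated 5 h, compound-treated at 37 C, and read at 0, 8, 16, 24, 32 and 40 h.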

[17] = qHTS RealTime-Glo MT Cell Viability Assay in HepG2 cells - 8 hour (AID 1224873); note: nearly all actives have a fitted effect of over 55% in size
In short: as §2

[18] = qHTS RealTime-Glo MT Cell Viability Assay in HEK293 cells - 40 hour (AID 1224874); details: RealTime-Glo luminescence; max response: hits give low values; note: nearly all actives have a fitted effect of over 50% in size; note: potency is the fitted concentration of half-maximal effect
In short: as §5

[19] = qHTS RealTime-Glo MT Cell Viability Assay in HEK293 cells - 16 hour (AID 1224872)
In short: as §6
% is set by controls: 0 for no effect and ±100 for the full control effect.

CN(C)c1ccc(C(c2ccccc2)c2ccc(N(C)C)cc2)cc1
inactive: Potency [1] | Potency [2] | Potency [3] | activity change, positive = activation [5] -34.5% | Potency [6] | Potency [7] | Potency [8] | Potency [9] | Potency [10] | Potency [11] | Potency [12]
active: Potency [4] 34.4 µM

O[C@@H](COc1cccc2ncccc12)CN1CCN(C2c3ccccc3[C@@H]3[C@H](c4ccccc42)C3(F)F)CC1 (stereo partly specified)
inactive: Potency [1] | Potency [2] | Potency [3] | Potency [7] | Potency [13] | Potency [14] | Potency [10] | Potency [11] | Potency [12]

Cc1nn(C)c(Oc2ccccc2)c1/C=N/OCc1ccc(C(=O)OC(C)(C)C)cc1
active: Potency [4] 0.0049 µM | Potency [16] 0.0044 µM | Potency [18] 0.0062 µM
inactive: Potency [1] | Potency [2] | activity change, positive = activation [5] -44.6% | Potency [15] | Potency [6] | Potency [7] | Potency [13] | Potency [17] | Potency [14] | Potency [8] | Potency [10] | Potency [11] | Potency [12]

O=C1C(O)=C(O)C(=O)C(O)=C1O
inactive: Potency [1] | Potency [2] | Potency [3] | Potency [6] | Potency [7] | Potency [13] | Potency [19] | max response [18] -9.06% | Potency [14] | Potency [8] | Potency [10] | Potency [11] | Potency [12]

CCCCCCCCCCCCCCOS(=O)(=O)O
active: Potency [1] 54.9 µM | Potency [13] 43.6 µM | Potency [14] 43.6 µM | Potency [8] 34.7 µM | Potency [10] 34.7 µM | Potency [11] 34.7 µM
inactive: Potency [2] | Potency [3] | activity change, positive = activation [5] -17.5% | Potency [15] | Potency [16] | Potency [6] | Potency [7] | Potency [19] | Potency [17] | max response [18] -13.8% | Potency [9] | Potency [12]

NCC(=O)O
inactive: activity change, negative = cytotoxicity [1] 0.428% [at 15.8 µM] | activation (H2AX phosphorylation) [2] 0.478% [at 31.6 µM] | activity change, negative = cytotoxicity [3] 1.04% [at 31.6 µM] | activity change, negative = cytotoxicity [15] 3.17% [at 15.8 µM] | cytotoxicity [6] -0.777% [at 15.8 µM] | activity change, negative = cytotoxic [7] 0.792% [at 15.8 µM] | cytotoxicity increase [13] 1.17% [at 15.8 µM] | activity change, negative = cytotoxicity [19] 4.48% [at 15.8 µM] | viability change, negative = cytotoxic [17] 8.37% [at 15.8 µM] | max response [18] 8.51% | activity change [14] -2.36% [at 15.8 µM, hits give high values] | cytotoxicity increase [8] 8.58% [at 15.8 µM] | activity change, negative = cytotoxic [9] 0.863% [at 15.8 µM] | cytotoxicity increase [11] 1.98% [at 15.8 µM] | activity change, negative = cytotoxicity [12] -1.51% [at 15.8 µM]

CC1(c2ccccc2)OC(C(=O)O)=CC1=O (stereo unspecified)
inactive: Potency [1] | Potency [2] | Potency [3] | Potency [15] | Potency [16] | Potency [7] | Potency [13] | Potency [19] | max response [18] 2.42% | Potency [14] | Potency [8] | Potency [9] | Potency [10] | Potency [11] | Potency [12]

O=S(=O)(Oc1ccc(Cl)cc1)c1ccccc1
inactive: Potency [1] | Potency [2] | Potency [4] | activity change, positive = activation [5] -14.7% | Potency [15] | Potency [7] | Potency [13] | Potency [17] | max response [18] -29.4% | Potency [14] | Potency [8] | Potency [9] | Potency [11] | Potency [12]

CCCCCCCCO[C@@H]1O[C@H](CO)[C@@H](O)[C@H](O)[C@H]1O
inactive: Potency [1] | Potency [2] | Potency [3] | Potency [16] | Potency [7] | Potency [13] | Potency [19] | max response [18] 4.48% | Potency [14] | Potency [8] | Potency [9] | Potency [10] | Potency [11] | Potency [12]
